Experimental data as given in PubChem BioAssay AID1159580 (chemical genetic matrix, 2015).
About 2,000 (36%) of roughly 5,500 compounds were called active. Another 18% or so got no clear call; they are omitted. Rule as the data show it: active = normalized growth mostly below about 0.91 (no sharp cut-off); inconclusive = no clear call, values can overlap the other calls; inactive = mostly above about 0.92. The list shows a part of the results.

Assay: chemical genetic growth profiling, strain panel (AID 1159580);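 also: tested at 20 µM; growth read once vehicle control cultures reached saturation at 30 °C; 1 = growth at the plate median or of vehicle wells; lower values mean less growth of the strain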
Details: S. cerevisiae deletion strains, growth OD

Measured: normalized growth

N=c1c[n+](N2CCOCC2)[n-]o1
inactive: locus YAL040C, strain CLN3, active compounds read low 1 | locus YCL061C, strain MRC1 (second series), active compounds read low 1.02 | locus YDR363W, strain ESC2, active compounds read low 1.01 | locus YER002W, strain NOP16, active compounds read low 1 | locus YJR075W, strain HOC1, active compounds read low 1.01 | locus YMR307W, strain GAS1, active compounds read low 1.01 | locus YNL175C, strain NOP13, active compounds read low 1.01 | locus YNL197C, strain WHI3, active compounds read low 0.999 | locus YNL224C, strain SQS1, active compounds read low 1.02 | locus YOR083W, strain WHI5 (second series), active compounds read low 1.01 | locus YPL055C, strain LGE1, active compounds read low 1.02
